The full ranking holds about 1,900 compounds; the median of “excess over highest single agent (ExcessHSA) synergy score, 6x6 matrix” is about -83, and the lowest 2% start at about -370. For the sample, the lowest values were picked, then their nearest neighbours and some compounds at random.
The compounds below were run on NCI-H446 (assay: excess over highest single agent (ExcessHSA) synergy score, 6x6 matrix; higher = less synergy (more negative = stronger synergy)). Conditions: 72 h; CellTiter-Glo viability.

| Compound | excess over highest single agent |
| --- | --- |
| O=C(CCCCCCC(=O)Nc1cccnc1)NO + Cc1sc2c(c1C)C(c1ccc(Cl)cc1)=N[C@@H](CC(=O)OC(C)(C)C)c1nnc(C)n1-2 [NCGC00250412-19] | -276 |
| C=CC[C@@H]1/C=C(\C)C[C@H](C)C[C@H](OC)[C@H]2O[C@@](O)(C(=O)C(=O)N3CCCC[C@H]3C(=O)O[C@H](/C(C)=C/[C@@H]3CC[C@@H](O)[C@H](OC)C3)[C@H](C)[C@@H](O)CC1=O)[C@H](C)C[C@@H]2OC + Cc1sc2c(c1C)C(c1ccc(Cl)cc1)=N[C@@H](CC(=O)OC(C)(C)C)c1nnc(C)n1-2 [NCGC00250412-19] | -143 |
| CO[C@H]1C[C@@H]2CC[C@@H](C)[C@@](O)(O2)C(=O)C(=O)N2CCCC[C@H]2C(=O)O[C@H]([C@H](C)C[C@@H]2CC[C@@H](OCCO)[C@H](OC)C2)CC(=O)[C@H](C)/C=C(\C)[C@@H](O)[C@@H](OC)C(=O)[C@H](C)C[C@H](C)/C=C/C=C/C=C/1C + Cc1sc2c(c1C)C(c1ccc(Cl)cc1)=N[C@@H](CC(=O)OC(C)(C)C)c1nnc(C)n1-2 [NCGC00250412-19] | -598 |
| CN(C)Cc1c(C(=O)NCCOc2ccc(C(=O)NO)cc2)oc2ccccc12 + Cc1sc2c(c1C)C(c1ccc(Cl)cc1)=N[C@@H](CC(=O)OC(C)(C)C)c1nnc(C)n1-2 [NCGC00250412-19] | -152 |
| Cn1c(=O)c(-c2c(Cl)cccc2Cl)cc2cnc(Nc3cccc(C(=O)O)c3)nc21 + Cc1sc2c(c1C)C(c1ccc(Cl)cc1)=N[C@@H](CC(=O)OC(C)(C)C)c1nnc(C)n1-2 [NCGC00250412-19] | -131 |
| CNC(=O)N1N=C(c2ccc(N)cc2)c2cc3c(cc2CC1C)OCO3 (configuration not stated) + Cc1sc2c(c1C)C(c1ccc(Cl)cc1)=N[C@@H](CC(=O)OC(C)(C)C)c1nnc(C)n1-2 [NCGC00250412-19] | -19.1 |
| Cc1cn2cc(C(=O)N(C)CCO)cc(N[C@@H]3CCOc4cccc(C)c43)c2n1 + Cc1sc2c(c1C)C(c1ccc(Cl)cc1)=N[C@@H](CC(=O)OC(C)(C)C)c1nnc(C)n1-2 [NCGC00250412-19] | 64.1 |
| CC1=C(C(=O)Nc2cc3cn[nH]c3cc2F)C(c2ccc(Cl)cc2F)N=C(c2ccnc(Cl)c2)N1 (configuration not stated) + Cc1sc2c(c1C)C(c1ccc(Cl)cc1)=N[C@@H](CC(=O)OC(C)(C)C)c1nnc(C)n1-2 [NCGC00250412-19] | -142 |
| O=C(O)[C@]1(Cc2cccc(Nc3nccs3)n2)CC[C@@H](Oc2cccc(Cl)c2F)CC1 + Cc1sc2c(c1C)C(c1ccc(Cl)cc1)=N[C@@H](CC(=O)OC(C)(C)C)c1nnc(C)n1-2 [NCGC00250412-19] | -273 |
| COc1ncc(-c2ccc3nccc(-c4ccnnc4)c3c2)cc1NS(=O)(=O)c1ccc(F)cc1F + Cc1sc2c(c1C)C(c1ccc(Cl)cc1)=N[C@@H](CC(=O)OC(C)(C)C)c1nnc(C)n1-2 [NCGC00250412-19] | -259 |
| O=C(O)c1nc(=O)[nH]c(=O)[nH]1 + Cc1sc2c(c1C)C(c1ccc(Cl)cc1)=N[C@@H](CC(=O)OC(C)(C)C)c1nnc(C)n1-2 [NCGC00250412-19] | -48.1 |
| Cc1ccc2nc(NC(=O)CSc3nc4c(c(=O)n3-c3ccccc3)SCC4)sc2c1 + Cc1sc2c(c1C)C(c1ccc(Cl)cc1)=N[C@@H](CC(=O)OC(C)(C)C)c1nnc(C)n1-2 [NCGC00250412-19] | 84.8 |
| O=C(O)c1ccc2cc(-c3ccc(O)c(C45CC6CC(CC(C6)C4)C5)c3)ccc2c1 + Cc1sc2c(c1C)C(c1ccc(Cl)cc1)=N[C@@H](CC(=O)OC(C)(C)C)c1nnc(C)n1-2 [NCGC00250412-19] | -225 |
| CC[C@@H]1/C=C(\C)C[C@H](C)C[C@H](OC)[C@H]2O[C@@](O)(C(=O)C(=O)N3CCCC[C@H]3C(=O)O[C@H](/C(C)=C/[C@@H]3CC[C@H](Cl)[C@H](OC)C3)[C@H](C)[C@@H](O)CC1=O)[C@H](C)C[C@@H]2OC + Cc1sc2c(c1C)C(c1ccc(Cl)cc1)=N[C@@H](CC(=O)OC(C)(C)C)c1nnc(C)n1-2 [NCGC00250412-19] | -132 |
| Cc1cc(OCCCc2c(C(=O)O)n(Cc3cccnc3)c3c(-c4c(COc5ccc(N6CCN([S+](C)(=O)[O-])CC6)cc5)nn(C)c4C)cccc23)cc(C)c1Cl + Cc1sc2c(c1C)C(c1ccc(Cl)cc1)=N[C@@H](CC(=O)OC(C)(C)C)c1nnc(C)n1-2 [NCGC00250412-19] | -31.2 |
| CNC(=O)c1ccc(N2C(=S)N(c3ccc(C#N)c(C(F)(F)F)c3)C(=O)C23CCC3)cc1F + Cc1sc2c(c1C)C(c1ccc(Cl)cc1)=N[C@@H](CC(=O)OC(C)(C)C)c1nnc(C)n1-2 [NCGC00250412-19] | -51.1 |
| Oc1cccc(-c2nc(N3CCOCC3)c3oc4ncccc4c3n2)c1 + Cc1sc2c(c1C)C(c1ccc(Cl)cc1)=N[C@@H](CC(=O)OC(C)(C)C)c1nnc(C)n1-2 [NCGC00250412-19] | -410 |
| O=C(OCC#CCSc1nnc(-c2cccc3ccccc23)o1)c1cc2ccccc2s1 + Cc1sc2c(c1C)C(c1ccc(Cl)cc1)=N[C@@H](CC(=O)OC(C)(C)C)c1nnc(C)n1-2 [NCGC00250412-19] | -169 |
| Oc1ccc([C@@H]2Oc3ccc(O)cc3[C@@H]3CCC[C@@H]32)cc1 + Cc1sc2c(c1C)C(c1ccc(Cl)cc1)=N[C@@H](CC(=O)OC(C)(C)C)c1nnc(C)n1-2 [NCGC00250412-19] | -48.9 |
| CNC(=O)c1ccc(N2C(=S)N(c3cnc(C#N)c(C(F)(F)F)c3)C(=O)C23CCC3)cc1F + Cc1sc2c(c1C)C(c1ccc(Cl)cc1)=N[C@@H](CC(=O)OC(C)(C)C)c1nnc(C)n1-2 [NCGC00250412-19] | -9.84 |
| COc1ccc2c(c1)CC[C@H](CN(C)CC(=O)O)[C@@H]2c1ccccc1 + Cc1sc2c(c1C)C(c1ccc(Cl)cc1)=N[C@@H](CC(=O)OC(C)(C)C)c1nnc(C)n1-2 [NCGC00250412-19] | -220 |

| Compound | excess over highest single agent |
| --- | --- |
| CCOC(=O)N1CCN([N+]([O-])=NOc2ccc([N+](=O)[O-])cc2[N+](=O)[O-])CC1 + Cc1sc2c(c1C)C(c1ccc(Cl)cc1)=N[C@@H](CC(=O)OC(C)(C)C)c1nnc(C)n1-2 [NCGC00250412-19] | -84.4 |
| c1cncc(CN2CCC(n3ncc4c(N5CCOCC5)nc(-c5ccc6[nH]ccc6c5)nc43)CC2)c1 + Cc1sc2c(c1C)C(c1ccc(Cl)cc1)=N[C@@H](CC(=O)OC(C)(C)C)c1nnc(C)n1-2 [NCGC00250412-19] | -140 |
| N#Cc1cc(NC(=O)Nc2nnc(-c3ccncc3)s2)ccc1-c1cn[nH]c1 + Cc1sc2c(c1C)C(c1ccc(Cl)cc1)=N[C@@H](CC(=O)OC(C)(C)C)c1nnc(C)n1-2 [NCGC00250412-19] | 313 |
| CCS(=O)(=O)c1cccc(-c2cc(C(=O)NC3CCN(C)CC3)c(C)c3[nH]c4ncc(C)cc4c23)c1 + Cc1sc2c(c1C)C(c1ccc(Cl)cc1)=N[C@@H](CC(=O)OC(C)(C)C)c1nnc(C)n1-2 [NCGC00250412-19] | -197 |
| Cc1ccccc1-n1c(Cn2nc(-c3cccc(O)c3)c3c(N)ncnc32)nc2cccc(C)c2c1=O + Cc1sc2c(c1C)C(c1ccc(Cl)cc1)=N[C@@H](CC(=O)OC(C)(C)C)c1nnc(C)n1-2 [NCGC00250412-19] | -224 |
| CC(C)(C)OC(=O)CN(Cc1ccc(Cl)cc1)Cc1ccc([N+](=O)[O-])s1 + Cc1sc2c(c1C)C(c1ccc(Cl)cc1)=N[C@@H](CC(=O)OC(C)(C)C)c1nnc(C)n1-2 [NCGC00250412-19] | 27 |
| CO[C@H]1C[C@@H]2CC[C@@H](C)[C@@](O)(O2)C(=O)C(=O)N2CCCC[C@H]2C(=O)O[C@H]([C@H](C)C[C@@H]2CC[C@@H](OC(=O)C(C)(CO)CO)[C@H](OC)C2)CC(=O)[C@H](C)/C=C(\C)[C@@H](O)[C@@H](OC)C(=O)[C@H](C)C[C@H](C)/C=C/C=C/C=C/1C + Cc1sc2c(c1C)C(c1ccc(Cl)cc1)=N[C@@H](CC(=O)OC(C)(C)C)c1nnc(C)n1-2 [NCGC00250412-19] | -419 |
| CO[C@H]1C[C@@H]2CC[C@@H](C)[C@@](O)(O2)C(=O)C(=O)N2CCCC[C@H]2C(=O)O[C@H]([C@H](C)C[C@@H]2CC[C@@H](OP(C)(C)=O)[C@H](OC)C2)CC(=O)[C@H](C)/C=C(\C)[C@@H](O)[C@@H](OC)C(=O)[C@H](C)C[C@H](C)/C=C/C=C/C=C/1C + Cc1sc2c(c1C)C(c1ccc(Cl)cc1)=N[C@@H](CC(=O)OC(C)(C)C)c1nnc(C)n1-2 [NCGC00250412-19] | -543 |
| Cc1cc(=O)c2c(O)c3c(O)cc(=O)c4c3c3c(cc(O)c1c23)C(C)(C)C=4O + Cc1sc2c(c1C)C(c1ccc(Cl)cc1)=N[C@@H](CC(=O)OC(C)(C)C)c1nnc(C)n1-2 [NCGC00250412-19] | -128 |
| O=C1CSC(=O)N1C(CCc1ccncc1)COc1ccc(-c2cccc([N+](=O)[O-])c2)cc1 (configuration not stated) + Cc1sc2c(c1C)C(c1ccc(Cl)cc1)=N[C@@H](CC(=O)OC(C)(C)C)c1nnc(C)n1-2 [NCGC00250412-19] | -96.7 |
| O=C(O)CCNc1cc(N2CCc3ccccc3CC2)nc(-c2ccccn2)n1 + Cc1sc2c(c1C)C(c1ccc(Cl)cc1)=N[C@@H](CC(=O)OC(C)(C)C)c1nnc(C)n1-2 [NCGC00250412-19] | -73 |
| Nc1ncnc2c1c(-c1cccc(OCc3ccccc3)c1)cn2C1CC(CN2CCC2)C1 (configuration not stated) + Cc1sc2c(c1C)C(c1ccc(Cl)cc1)=N[C@@H](CC(=O)OC(C)(C)C)c1nnc(C)n1-2 [NCGC00250412-19] | -56.6 |
| CO[C@H]1C[C@@H]2CC[C@@H](C)[C@@](O)(O2)C(=O)C(=O)N2CCCC[C@H]2C(=O)O[C@H]([C@H](C)C[C@@H]2CC[C@@H](O)[C@H](OC)C2)CC(=O)[C@H](C)/C=C(\C)[C@@H](O)[C@@H](OC)C(=O)[C@H](C)C[C@H](C)/C=C/C=C/C=C/1C + Cc1sc2c(c1C)C(c1ccc(Cl)cc1)=N[C@@H](CC(=O)OC(C)(C)C)c1nnc(C)n1-2 [NCGC00250412-19] | -737 |
| Cc1ccc(C(=O)Nc2cccc(C(F)(F)F)c2)cc1-c1ccc2nc(NCCN3CCOCC3)ncc2c1 + Cc1sc2c(c1C)C(c1ccc(Cl)cc1)=N[C@@H](CC(=O)OC(C)(C)C)c1nnc(C)n1-2 [NCGC00250412-19] | -140 |
| Nc1ccc(C(=O)Nc2cccc(-c3nc(N4CCOCC4)c4oc5ncccc5c4n3)c2)cn1 + Cc1sc2c(c1C)C(c1ccc(Cl)cc1)=N[C@@H](CC(=O)OC(C)(C)C)c1nnc(C)n1-2 [NCGC00250412-19] | 98.4 |
| CCn1c(-c2nonc2N)nc2cncc(CNC3CCNCC3)c21 + Cc1sc2c(c1C)C(c1ccc(Cl)cc1)=N[C@@H](CC(=O)OC(C)(C)C)c1nnc(C)n1-2 [NCGC00250412-19] | 51.1 |
| CS[C@H]1SC[C@H]2C(=O)N(C)[C@@H](C(C)C)C(=O)OC[C@@H](NC(=O)c3cnc4ccccc4n3)C(=O)N[C@@H](C)C(=O)N(C)[C@@H]1C(=O)N(C)[C@@H](C(C)C)C(=O)OC[C@@H](NC(=O)c1cnc3ccccc3n1)C(=O)N[C@@H](C)C(=O)N2C + Cc1sc2c(c1C)C(c1ccc(Cl)cc1)=N[C@@H](CC(=O)OC(C)(C)C)c1nnc(C)n1-2 [NCGC00250412-19] | 15.3 |
| CN1CCN(c2ncc(-c3cc(Cl)cc(Cl)c3Cl)c(N)n2)CC1 + Cc1sc2c(c1C)C(c1ccc(Cl)cc1)=N[C@@H](CC(=O)OC(C)(C)C)c1nnc(C)n1-2 [NCGC00250412-19] | -219 |
| O=C(c1ccc(Nc2nccc(-c3cc4ccccc4s3)n2)cc1)N1CCC(N2CCCC2)CC1 + Cc1sc2c(c1C)C(c1ccc(Cl)cc1)=N[C@@H](CC(=O)OC(C)(C)C)c1nnc(C)n1-2 [NCGC00250412-19] | -181 |
| CN(C)CCOc1cc(-c2cn[nH]c2)ccc1NC(=O)C1COc2ccccc2O1 (configuration not stated) + Cc1sc2c(c1C)C(c1ccc(Cl)cc1)=N[C@@H](CC(=O)OC(C)(C)C)c1nnc(C)n1-2 [NCGC00250412-19] | -160 |
| CC(C)n1cnc2c(NCCCCCCNC(=O)OC(C)(C)C)nc(NCCO)nc21 + Cc1sc2c(c1C)C(c1ccc(Cl)cc1)=N[C@@H](CC(=O)OC(C)(C)C)c1nnc(C)n1-2 [NCGC00250412-19] | -65.3 |

Reference: the supplement of paper PMC10077471
